In the library only some 2% were active in any assay of this set; here they are far more common.
NadD block – blocks S. aureus nicotinate mononucleotide adenylyltransferase; purified NadD enzyme, colorimetric absorbance read-out; actives 0.78% (n = 360,000); inhibition, % at 20 µM; in the data active means inhibition above about 26%
DAGLB inh – blocks human DAGLB lipase activity. Q8NCG7. HEK293T DAGLB membrane lysate, EnzChek fluorogenic substrate. inhibition, % at 5.17 µM. actives 0.059% (n = 340,000); in the data active means inhibition above about 34%;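 further: 0% = enzyme with vehicle and 100% = wells lacking enzyme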
ARNT-TACC3 inh – ARNT/TACC3 interaction disruption | inhibition, % at 9.99 µM | actives 0.66% (n = 390,000) | AID 623870 | AlphaScreen His-ARNT PAS-B/GST-TACC3 binding, luminescence; TACC3 fragment carries E629A point mutation;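 active means mean inhibition of replicates at least 50% and at least half of replicates each reaching 50%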;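 further: 0% = complete ARNT plus TACC3 wells and 100% = ARNT alone without TACC3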
sPLA2-III inh – Blocks human group III sPLA2 activity; QFRET BODIPY PC-A2 liposome hydrolysis, fluorescence; inhibition, % at 12.2 µM; actives 0.56% (n = 370,000);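 active means inhibition above mean plus 3 SD of compounds lying within the high and low control bounds, cut at about 19% in these data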;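 further: 0% = median of test compound wells and 100% = no enzyme DMSO wells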
Neddylation inh – cullin neddylation inhibition; TR-FRET cullin neddylation, biochemical; AID 651699; inhibition, % at 25 µM; P61081+Q13564; actives 0.58% (n = 360,000); in the data active means inhibition above about 36%
Target sequence (P61081 whole entry, looked up): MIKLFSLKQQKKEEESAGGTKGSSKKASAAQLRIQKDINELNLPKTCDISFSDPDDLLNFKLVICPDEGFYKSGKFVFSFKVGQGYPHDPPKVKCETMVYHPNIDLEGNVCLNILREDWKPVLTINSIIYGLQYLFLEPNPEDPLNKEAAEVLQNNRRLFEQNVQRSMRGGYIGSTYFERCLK
Target sequence (Q13564 whole entry, looked up): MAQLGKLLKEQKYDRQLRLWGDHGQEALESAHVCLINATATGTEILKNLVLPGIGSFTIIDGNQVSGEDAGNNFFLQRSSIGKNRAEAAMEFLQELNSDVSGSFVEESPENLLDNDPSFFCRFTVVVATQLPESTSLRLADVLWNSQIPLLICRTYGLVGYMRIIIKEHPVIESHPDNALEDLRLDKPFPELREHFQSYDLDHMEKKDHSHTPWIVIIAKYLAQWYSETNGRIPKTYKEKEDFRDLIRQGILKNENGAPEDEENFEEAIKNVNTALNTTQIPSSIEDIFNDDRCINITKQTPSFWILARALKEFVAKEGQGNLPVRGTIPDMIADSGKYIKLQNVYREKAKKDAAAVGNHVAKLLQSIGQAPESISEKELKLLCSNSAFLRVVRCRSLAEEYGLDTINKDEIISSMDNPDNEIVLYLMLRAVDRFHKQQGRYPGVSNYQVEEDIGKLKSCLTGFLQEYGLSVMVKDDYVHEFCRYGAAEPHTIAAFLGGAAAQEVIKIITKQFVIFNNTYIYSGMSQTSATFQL
DAGLB confirm – DAGLB (human) inhibition, confirmation screen | shares compounds with DAGLB inh | HEK293T DAGLB membrane lysate, EnzChek fluorogenic substrate | inhibition, % at 5.17 µM | actives 73% (n = 190) | AID 504445;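 active means mean inhibition over triplicate wells above a set limit taken from the primary lipase screen, cut at about 34% in these data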;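 further: 0% = DAGLB with DMSO and 100% = wells lacking DAGLB enzyme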
* = called active by the depositor; / = not tested or not shown; + = active, no number.

SMILES	NadD block	DAGLB inh	ARNT-TACC3 inh	sPLA2-III inh	Neddylation inh	others
CN(C)c1ccc(C=c2c3ccccc3n3c2cc(-c2ccc(Cl)cc2)[n+]3C)cc1	38.9*	13.8	0.7	47.6*	7.2
C(=N/n1c2ccccc2c2ccccc21)/c1ccco1	-1.0	-6.3	2.5	1.9	-1.5
COc1cc(/C=C2/SC(=S)N(CC(=O)O)C2=O)ccc1OCC(=O)Nc1ccc(C)c(C)c1	30.4*	2.2	0.7	-14.9	-12.4
O=S(=O)(c1ccc(Cl)nc1)N1CCCCC1	3.4	1.5	-15.9	5.7	2.3
COCc1nnc(NC(=O)c2ccc(S(=O)(=O)N3CCCC3)cc2)o1	5.0	0.0	49.4*	-4.6	6.6
C/C=C/c1ccc([C@@H]2[C@@H](C#N)N(C(=O)Cc3ccccn3)[C@@H]2CO)cc1	/	/	45.8*	/	/
Cn1cc(/C=C2\SC(=S)N(NC(=O)c3ccccc3Cl)C2=O)c2ccccc21	39.5*	-15.2	-4.3	-18.8	-115.4
O=C(NCC[C@H]1CC[C@@H](NS(=O)(=O)c2cccc(F)c2)[C@H](CO)O1)C1CC1	/	/	-7.1	/	/
CCOC(=O)/C=c1\s/c(=C\c2ccccc2C)c(=O)n1CC(=O)NCc1ccc2c(c1)OCO2	5.5	7.5	-2.5	-14.0	/
N#Cc1cc(Oc2cccc3cccnc23)c(-n2nnc3ccccc32)cc1C#N	7.9	6.1	-3.4	3.3	-3.8
c1ccc(-c2nc3ccccn3c2NC2CCCC2)nc1	0.3	/	63.8*	18.2	38.9*
CC(c1ccccc1)n1c(Cn2ncc3ccccc3c2=O)n[nH]c1=S (configuration not stated)	-6.0	1.8	1.4	6.4	-0.5
COc1cc(OC)cc(C(=O)NNC(=O)c2cc3ccccc3cc2O)c1	-1.7	11.6	-0.7	9.8	19.4
CCOC(=O)c1sc(=S)n(C)c1NC(=O)c1ccc(F)cc1	5.3	-2.1	1.1	12.8	-1.4
O=C(C[C@H]1C[C@@H]2c3cc(NC(=O)Nc4ccccc4F)ccc3O[C@@H]2[C@@H](CO)O1)NC1CCCC1	/	/	-9.7	/	/
Cc1ccc(S(=O)(=O)/N=C2\C=C(Nc3cccc(C(=O)O)c3)C(=O)c3ccccc32)cc1	9.6	37.0*	/	-4.1	-95.0	DAGLB confirm=39.8*
CCc1nnc(NC(=O)c2ccc(S(=O)(=O)N(CCOC)CCOC)cc2)o1	4.9	-0.1	46.0*	1.1	-0.9
CNC[C@H]1Oc2cc(C#Cc3ccccn3)ccc2S(=O)(=O)N([C@@H](C)CO)C[C@@H]1C	/	/	13.6	/	/
Cc1noc(C)c1S(=O)(=O)Nc1ccc2c(c1)C(=O)N([C@@H](C)CO)C[C@H](C)[C@@H](CN(C)C(=O)Nc1ccc(C(F)(F)F)cc1)OCCCC[C@H](C)O2	/	/	16.4	/	/
CC/C(=N\Nc1ccc([N+](=O)[O-])cc1[N+](=O)[O-])c1ccc(O)cc1	-2.0	38.6*	-1.0	6.9	-12.2	DAGLB confirm=37.9*
COc1cccc(/C=N/NC(=O)C(=O)N2CCCC2)c1O	1.8	1.6	67.6*	-8.3	-3.7
COc1ccc2c(n1)Sc1nc3ccccc3nc1N2	3.7	-65.4	8.9*	-10.8	-22.9
Brc1ccc(CNc2ccc3ncccc3c2)cc1	-7.0	-3.1	-11.2	3.6	47.9*
Nc1c(Cl)ncnc1N/N=C/c1ccc2ccccc2n1	7.0	6.2	64.3*	-5.3	0.2
CCCCc1ccc(C2C3=C(CC(C)(C)CC3=O)NC3=C2C(=O)c2ccccc23)cc1 (configuration not stated)	22.5	45.9*	7.8	8.2	-16.6	DAGLB confirm=33.4
SMILES	NadD block	DAGLB inh	ARNT-TACC3 inh	sPLA2-III inh	Neddylation inh	others
C[C@@H]1CN([C@@H](C)CO)C(=O)c2cc(NS(=O)(=O)c3ccccc3)ccc2O[C@@H](C)CCCCO[C@@H]1CN(C)C(=O)c1ccncc1	/	/	-4.6	/	/
CC(C)OC(=O)C(C(=O)C(F)(F)F)c1cc(NS(=O)(=O)c2ccc3ccccc3c2)c2ccccc2c1O (configuration not stated)	55.4*	3.2	-1.6	/	5.1
COc1cccc(S(=O)(=O)Nc2ccc3c(c2)C(=O)N(C)C[C@H](OC)[C@H](C)CN[C@H](C)CO3)c1	/	/	-6.7	/	/
COc1ccc(/C=C2\CCn3c2nc2cc(C(=O)O)ccc2c3=O)cc1OC	-0.9	0.2	0.9	-4.3	2.9
Cc1ccc(C(=O)NC(=S)NNC(=O)CCN2CCOCC2)cc1	1.6	-1.8	39.6*	7.1	-3.5
COc1cccc(-c2cc3nc(C)cc(N4CCN(C(=O)c5ccoc5)CC4)n3n2)c1	7.3	-1.0	/	-4.1	46.9*
C/C(=N\Nc1nc(N)cc(Cl)n1)c1ccc(F)cc1	-5.3	-0.7	47.6*	-3.6	2.0
O=C(NC1CCC1)[C@@H]1[C@@H](CO)[C@@H]2Cn3c(ccc(-c4ccccc4)c3=O)[C@@H]2N1Cc1ccccn1	/	/	-2.5	/	/
CCOc1cccc(/C=N/NC(=O)c2cccnc2)c1O	-1.4	-0.9	55.6*	-2.1	-13.2
CN(C)CC(=O)Nc1ccc2c(c1)[C@H]1C[C@@H](CC(=O)NCc3cccnc3)O[C@H](CO)[C@H]1O2	/	/	-4.5	/	/
CC(=O)N1CCCCN2[C@H](C1)[C@@H](c1ccc(C#Cc3ccccc3F)cc1)[C@@H]2CO	/	/	-2.8	/	/
Cc1ccc2[nH]c3c(N4CCc5ccccc5C4)ncnc3c2c1	2.6	2.8	/	3.6	30.0
C[C@@H]1CN([C@@H](C)CO)C(=O)c2cc(C#C[C@@H](C)O)cnc2O[C@H]1CN(C)C(=O)Nc1ccc(C(F)(F)F)cc1	/	/	2.3	/	/
COc1cccc2c1C(=O)c1c(O)c3c(c(O)c1C2=O)C[C@@](O)(C(=O)CO)C[C@@H]3OC1CC(N)C(O)C(C)O1 (some centres not stated)	52.6*	-21.5	6.5	-73.5	-64.6
CCn1c(C)cc(/C=C2/NC(=O)N(CC(=O)Nc3cccc(C)c3)C2=O)c1C	33.4*	7.2	-4.1	-14.8	18.0
Cn1c2ccccc2c2nnc(SCC(=O)Nc3cccc(C(=O)O)c3)nc21	-1.4	-2.1	47.3*	-3.6	-30.4
CC1(C)Cc2cccc(C(=O)NCc3ccco3)c2O1	-7.4	/	/	-1.5	10.8
COc1cc(/C=N/NC(=O)c2cc(C3CC3)[nH]n2)cc(OC)c1OC	-6.8	-2.2	3.6	3.1	11.0
O=C(Nc1ccccc1)N1CCCCN2[C@@H](CO)[C@@H](c3ccc(C#Cc4ccccn4)cc3)[C@@H]2C1	/	/	15.3	/	/
CC(NC1=CC(=O)c2cccnc2C1=O)C(O)c1ccccc1 (configuration not stated)	0.3	-1.4	47.4*	5.1	-47.9
Cc1nnc2sc(SCC(=O)Nc3ccc(Cl)cc3)nn2c1=O	-4.9	0.0	42.6*	-5.1	8.3
Cc1ccc(S(=O)(=O)N(C)C[C@@H]2Oc3c(NC(=O)NC4CCCCC4)cccc3C(=O)N([C@H](C)CO)C[C@@H]2C)cc1	/	/	+	/	/
COc1cc2c(cc1OC)C(c1cccs1)NCC2 (configuration not stated)	2.6	-0.5	7.5	11.3	-0.7

Compound activity (PubChem)
